MCF10A rereplic: induces DNA re-replication in MCF 10a normal breast cells | MCF 10A DNA re-replication, Hoechst nuclear intensity, 48 h | Potency, µM (doses to about 46.1 µM), usual class: activators | 350,000 compounds, 2.9% hits | AID 624296; also: nearly all actives have a fitted effect of over 50% in size
KB-3-1 tox: KB-3-1 parental cell cytotoxicity. 400,000 compounds, 1.4% hits. KB-3-1 viability, CellTiter-Glo ATP luminescence, 72 h. AID 1347075. Potency, µM (highest dose often 46.1 µM), hits mostly cytotoxic; also: nearly all actives have a fitted effect of over 60% in size
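Multi-concentration cytotoxicity screen in KB-3-1 cells grown in DMEM lacking phenol red with 10% FBS. After 72 h at 37 °C with compound, ATP-dependent luminescence was recorded.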
HT1080-NT tox: kills 2HG-producing HT-1080-NT fibrosarcoma cells | HT-1080-NT fibrosarcoma viability, CellTiter-Glo ATP luminescence, 48 h | Potency, µM (titrated, usually from 46.1 µM), actives largely listed as cytotoxic | 360,000 compounds, 1.6% hits;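 also: NT is the 2HG producing partner of a matched IDH1 knockdown line; nearly all actives have a fitted effect of over 55% in size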
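Viability of the 2HG-overproducing fibrosarcoma line after 48 hours of compound exposure at 37 degrees C was determined by luminescence with CellTiter-Glo, and concentration-effect curves were then fitted and categorized.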
KB-V1 cytotox: KB-V1 MDR subline cytotoxicity; KB-V1 MDR cells viability, CellTiter-Glo, 72 h; Potency, µM (top dose mostly 46.1 µM), actives largely listed as cytotoxic; 400,000 compounds, 3.4% hits; AID 1347076; also: nearly all actives have a fitted effect of over 60% in size
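Readout: CellTiter-Glo luminescence, 10 min after addition. Cells: KB-V1 MDR subline, 72 h at 37 degrees C with compound. Analysis: corrected, normalized data fitted to concentration-effect curves.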
HT1080 IDH1KD tx: kills HT-1080 cells with IDH1 knockdown. HT-1080 IDH1 knockdown viability, ATP luminescence, 48 h. Potency, µM (top dose mostly 46.1 µM), usual class: cytotoxic. 360,000 compounds, 2% hits
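Knockdown cells (IDH1KD HT-1080) received compounds 2 h after plating at 750 cells/well and were kept 48 h at 37 °C in 5% FBS RPMI. A CellTiter-Glo luminescence read gave % activity for curve fitting.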
SW480 rerep: DNA re-replication induction in SW480 cells; SW480 DNA re-replication, Hoechst DNA content imaging, 48 h; Potency, µM (doses to about 46.1 µM), usual class: activators; AID 624297; 340,000 compounds, 1.8% hits; also: nearly all actives have a fitted effect of over 55% in size
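DNA re-replication was detected as more nuclei of elevated Hoechst intensity after 48 hr exposure to compound (23 nL pinned per well of 250 cells).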
A number is an active result; . = inactive; ? = inconclusive; / = no result given; ! = a repeat was not active. Compounds with a hit are over-represented: about 7.9% of the library has one in this group of screens. Calls follow the shape of the dose curve; as a rule, active = well fitted curve in the direction sought with a large enough effect; inconclusive = small, poorly fitted or top-dose-only effect, or another doubt; inactive = no such curve, though single readings can be large; an effect the other way counts as inactive or inconclusive.

SMILES	MCF10A rereplic	KB-3-1 tox	HT1080-NT tox	KB-V1 cytotox	HT1080 IDH1KD tx	SW480 rerep
Cc1ccc(NC(=O)Cn2c(=O)oc3cc(S(=O)(=O)N4CCC(C)CC4)ccc32)cc1Cl	/	.	/	.	/	/
COc1ccc(-c2cc(C(F)(F)F)nc(N3CCCCC3)n2)cc1OC	?	.	.	?	.	.
CCOC(=O)C1=C(C2=CCCCC2)c2ccc(OC)cc2N(S(=O)(=O)C(F)(F)F)C1C(=O)OCC (stereo not given)	16µM	.	.	.	.	10µM
CCN1CCN(C(=O)c2ccc3c(=O)n(CCc4ccccc4)c(=O)[nH]c3c2)CC1	?	.	.	.	.	29.1µM
O=[N+]([O-])c1ccc(S(=O)(=O)N2CCN(c3nc(-c4cccs4)nc4ccccc34)CC2)cc1	/	.	/	.	/	/
CCN(CC)C(=O)CNC(=O)c1nn(-c2ccc(OC)c(Cl)c2)c(=O)c2ccccc12	.	.	.	.	.	.
Cc1cc(O)ccc1N/C=C/c1onc(C)c1[N+](=O)[O-]	.	.	16µM	.	?	.
Cc1cc(Cl)ccc1OCC(=O)NCCOc1nc(N2CCCCC2)nc(N2CCOCC2)n1	.	.	.	4.11µM	.	.
Cc1ccc(CNC(=O)C2CC(c3cccc([N+](=O)[O-])c3)=NO2)cc1 (stereo not given)	2.06µM	.	.	.	.	?
Cc1cc(C)cc(-n2ccnc2SCC(=O)Nc2nc3ccc(C)cc3s2)c1	/	?	/	.	/	/
O=C1C(Cl)=C(NCCN2CCOCC2)C(=O)c2ccccc21	.	?	?	?	18µM	?
COC(=O)c1cc(Nc2cc(C)c3c(O)cccc3n2)cc(C(=O)OC)c1	.	.	.	.	.	?
Cc1cccc(Nc2c3c(nc4ccccc24)CCC3)c1	.	?	15µM	?	21µM	.
COc1cc(CSc2nnnn2-c2ccc(C)cc2)cc(OC)c1OC	.	10.3µM	?	2.06µM	.	.
O=C(NNC(=O)c1ccncc1)Nc1ccc(Cl)cc1	.	.	.	.	.	.
CCS(=O)(=O)N1CCc2cc(C(=O)N3CCN(c4cccc(C(F)(F)F)c4)CC3)ccc21	/	16µM	/	?	/	/
Cc1ccc(C(O)(C(=O)NN(C(=O)c2ccccc2)c2ccccc2)c2ccc(C)cc2)cc1	.	.	.	.	.	?
CSc1ccc(C(=O)C2CCCN(C(=O)CCn3cncn3)C2)cc1 (stereo not given)	.	.	.	.	.	.
C=CCn1c(=O)[nH]c2cc(C(=O)N3CCN(c4cccc(Cl)c4)CC3)ccc2c1=O	.	?	.	12µM	.	.
O=C1NC(Cc2ccc(O)cc2)c2nc3cc(F)ccc3c(=O)n2-c2ncccc21 (stereo not given)	/	.	.	.	.	/
Cc1ccc(C(=O)NC(=S)NNC(=O)c2ccccc2O)cc1	?	.	?	.	?	.
O=C1CCC(/C=C/c2ccccc2)=NN1	.	?	.	5.2µM	.	.
COc1cccc(C(NC(C)=O)c2nc(-c3ccc(F)c(Cl)c3)cs2)c1 (stereo not given)	/	.	.	.	.	/
Clc1ccc(CN2C3=NCCCN3c3ccccc32)cc1Cl	16µM	?	?	?	?	.
CCCCN(C)CCNC(=O)c1ccc2c(c1)NC(=O)CN2	/	.	/	.	/	/
SMILES	MCF10A rereplic	KB-3-1 tox	HT1080-NT tox	KB-V1 cytotox	HT1080 IDH1KD tx	SW480 rerep
CCCCCC(=O)N1C[C@@H](n2cc(-c3ccc(F)cc3)nn2)[C@H](O)C[C@@H]1c1ccc(Cl)cc1	/	?	?	?	16µM	/
Cc1cc(N2CCN(C)CC2)ccc1NC(=O)c1ccc(-c2ccc(Cl)cc2)o1	1.2µM	.	23µM	.	23µM	.
CCc1ccc(C=O)cc1	/	.	/	.	/	/
COc1ccc(-c2cc(C(F)(F)F)nc(-n3ccnc3C)n2)cc1	.	?	.	21µM	.	.
COc1cc(/C=C/C(=O)N2CCN(C(=O)/C=C/c3cc(OC)c(OC)c(OC)c3)CC2)cc(OC)c1OC	.	.	.	.	.	.
COc1cc2sc3ccc(-c4ccc(N(C)C)nc4)cc3c(=O)c2cc1OC	.	.	.	.	.	.
COC(=O)C1=CN(c2ccc(F)cc2)C(N)=C(C#N)C1c1ccccc1 (stereo not given)	/	?	.	?	?	/
CCOC(=O)c1c(Cl)c(C)nn1-c1nc(OC)cc(OC)n1	.	?	.	2.9µM	.	.
COc1ccc(-c2ccc(-c3noc(C4CCCCC4)n3)c(OC)n2)cc1	.	.	.	16.4µM	.	.
O=C(CCc1nc2ccccc2s1)N1CCN(S(=O)(=O)c2cccs2)CC1	.	.	.	.	.	.
c1coc(-c2cc3nc(NCc4ccc5c(c4)OCO5)ccn3n2)c1	/	.	.	.	.	/
COc1ccc(CCN2CCC(Nc3nc4ccccc4n3Cc3ccc(F)cc3)CC2)cc1	4.61µM	?	14.6µM	20.6µM	8.2µM	3.66µM!
CCOC(=O)c1c(C=O)c(C)n(Cc2ccc(Cl)cc2)c1C	11.6µM	.	.	3.66µM	.	.
O=C(N/N=C/C(Br)=C/c1ccccc1)c1ccccc1[N+](=O)[O-]	?	.	.	.	.	?
Cc1ccc(CNC(=O)CN2C(=O)CSc3c2c(C)nn3-c2ccccc2)cc1	/	.	/	.	/	/
O=C1NC(=Nc2ccc(Cl)cc2)SC1Cc1cc(Cl)ccc1Cl (stereo not given)	?	.	.	15µM	.	.
CCCCCc1ccc(-c2nnc(N)s2)cc1	?	.	.	?	.	.
CCOc1ccc(NC(=O)c2cnn(-c3ccc(C)c(Cl)c3)c2C2CCNCC2)cc1	/	.	/	?	/	/
COc1cccc(-c2cc(C(F)(F)F)nc(N3CCCCC3)n2)c1	16µM	.	.	.	.	.
CCOC(=O)N1CCN(c2ncc3c(n2)CC(c2ccc(Cl)cc2)CC3=O)CC1 (stereo not given)	/	.	/	16µM	/	/
O=C(NCc1ccccc1)c1cccc(COc2ccc(Cl)cc2)c1	.	.	.	18µM	.	.
COc1cccc(N2CCN(CC(=O)Nc3nc4c(s3)CC(C)CC4)CC2)c1 (stereo not given)	.	.	.	18.4µM	.	.
COC(=O)CSc1nnc2n(-c3ccccc3)c(=O)c3c4c(sc3n12)COC(C(C)C)C4 (stereo not given)	/	.	/	.	/	/
CC(=O)N1N=C(c2ccccc2)CC1c1ccc(F)cc1 (stereo not given)	.	.	.	.	.	.
CCn1c(O)c(N=NC(=O)CNC(=O)c2ccco2)c2ccccc21	.	?	.	.	.	.
O=C(Nc1ccc(F)cc1)c1cccn1-c1nnc(N2CCCCC2)s1	/	.	/	.	/	/
